# Laboratory results taken from ChEMBL document CHEMBL4513216, “Probing the Open Global Health Chemical Diversity Library for Multistage-Active Starting Points for Next-Generation Antimalarials” (ACS Infect Dis, 2020).
# The campaign covered roughly 69,000 compounds. About 8,600 (12%) showed an effect of 50% or more. The sample as a whole holds a higher share of strong results than the screen did.
# Tested on: Plasmodium berghei
# Assay: Screen against P. berghei liver stage (PbLuc), transformed with Luciferase, at 10uM
# Type: functional, HepG2
# Settings: tested at 10 uM
row,SMILES,INHIBITION
1,Cc1ccc(S(=O)(=O)N2CCC(S(=O)(=O)c3nncn3C)CC2)cc1C,-0.554%
2,COc1cc2cc3c(nc2cc1OC)OCCN(Cc1ccco1)C3,16.5%
3,Cc1noc(C(C)C)c1C(=O)NCc1ccc(N(C)C)c(F)c1,29.2%
4,c1cc(C2CCN(c3cncnc3)CC2)ccn1,39.6%
5,CCCc1ccc(C(=O)N2Cc3c(Cn4ccnc4)nn(C)c3C2)cc1,78.8%
6,O=C(CO)N1CC[C@@H](N2CCN(c3ccccc3F)CC2)[C@H](O)C1,52.6%
7,COc1cccc(OC2CN(C(=O)Cn3nc4ccccc4n3)C2)c1,28.7%
8,CCc1nc2c(s1)C(N(C)C(=O)c1csnn1)CCC2 (stereo not given),68%
9,CC(=O)Nc1nc(C)c(S(=O)(=O)NCCc2ccccn2)s1,-1.85%
10,COCc1nc(CNc2cccc(-c3csc(C)n3)c2)cs1,18.9%
11,O=C(c1cocn1)N1C[C@@H]2COC[C@]2(COc2cccnc2)C1,43.9%
12,Cc1ccccc1-c1cc(NC(=O)Cn2ccccc2=O)n(C)n1,-3.94%
13,CCCC(=O)N1CCCN(C(=O)c2oc(C)nc2C)CC1,80%
14,CN(Cc1ccc([S+](C)[O-])cc1)c1ccc(Cl)cn1 (stereo not given),33%
15,CN(C)CC(=O)N1CC2(CCN(C(=O)Nc3ccccc3)C2)C1,0.112%
16,CC(NC(=O)CCOc1cccc(F)c1)c1nnc2n1CCC2 (stereo not given),33.7%
17,CC(=O)Nc1ccc(CNC(=O)CNCc2nnc(C)o2)cc1,45.4%
18,COc1ccccc1OCCN(C)c1cc(C)nc(N)n1,26.3%
19,Cc1ccc(C#N)c(N2CCC3(CCCN(C4CCOCC4)C3=O)C2)n1 (stereo not given),-20.8%
20,CCN(CC1CCCO1)C(=O)Nc1ccc(OC)c(C)c1 (stereo not given),-79.7%
21,CN(C)CCN1C(=O)C2(CCN(CC3CC3)CC2)c2ccccc21,27.6%
22,CC1CCCCN1C(=O)c1n[nH]c(=O)c2ccccc12 (stereo not given),60.2%
23,CC1CN(Cc2ccccn2)CCN1c1ccc2nncn2n1 (stereo not given),31.9%
24,COCc1cncc2c1CCN(Cc1cccnc1)C2,24.8%
25,Cc1ccc(OCC2CCCN(c3cc(C(N)=O)ccn3)C2)cc1 (stereo not given),26.5%

row,SMILES,INHIBITION
1,CCCOc1cc(C)ccc1NC(=O)NCCNC(C)=O,1.06%
2,COC(=O)c1ccc(S(=O)(=O)NCC(O)c2sccc2C)cc1 (stereo not given),-11.8%
3,CC(C)[C@@H]1CN(C(=O)c2ccc3c(c2)CCCO3)C[C@H]1NS(C)(=O)=O,71.1%
4,CC(=O)c1c(F)cccc1NCC(O)C1CC1 (stereo not given),26%
5,CC(C)OCc1ncn2c1CN(CC1CC1)CCC2,66%
6,c1cncc(CN2CCn3cc(CN4CCCCC4)nc3C2)c1,35.8%
7,COCC1c2nnn(CC3CC3)c2CCN1Cc1ccncc1 (stereo not given),4.68%
8,CC(C)CCN1CCC2(CC1)NCc1ccccc1NC2=O,25.9%
9,Cc1cc(C(=O)NCc2ccnc(N3CCOCC3)c2)c(C)s1,4.65%
10,COCCCN1CCCN(C(C)C(=O)Nc2cccc(I)c2)CC1 (stereo not given),85.1%
11,O=c1[nH]nc2c(S(=O)(=O)N3CCCCCC3)cccn12,-15.2%
12,Cc1cccnc1NCCNC(=O)c1cnc(-c2ccccn2)nc1O,92.1%
13,O=C(NCC1CCCCO1)c1cc(Cn2cnc3ccccc32)[nH]n1 (stereo not given),31.4%
14,Cc1ccc2cccc(Oc3nc(C)c(C(=O)O)s3)c2n1,12.7%
15,O=C(c1cccc(F)c1)N1CCc2ncc(Cn3cccn3)n2CC1,3.58%
16,CCN(C)c1ncnc2c1CCN(C(=O)COC)CC2,-12.1%
17,CCOCc1ccccc1NC(=O)NCC(c1cnn(C)c1)N(C)C (stereo not given),2.91%
18,Cn1ncc2c(=O)[nH]c(CN(Cc3ccco3)C3CCCC3)nc21,54.3%
19,O=C(c1cc(Cl)c(Br)[nH]1)N1CCN(Cc2ccco2)CC1,63.8%
20,O=C(CS(=O)(=O)C1CCCC1)NC1CCc2nccn2C1 (stereo not given),19.2%
21,Cc1[nH]c2ccccc2c1-c1ccnc(NC[C@H](O)CO)n1,27.8%
22,Cc1nnc([C@@]23CCO[C@@H]2CCN(S(=O)(=O)c2cccnc2)C3)o1,-1.36%
23,O=C(O)CCc1ccc(S(=O)(=O)Nc2cnn(CC3CC3)c2)cc1,5.51%
24,c1ccc(N2CCC3(CCCN(c4ncccn4)C3)C2)nc1 (stereo not given),-56.2%
25,Cc1nc2ccc(C(=O)N3CCn4c(nnc4C4CC4)C3)cc2nc1C,48.6%

row,SMILES,INHIBITION
1,Cc1nn(CCC(=O)N2CCCC(OCc3cccnc3)C2)c(C)c1C (stereo not given),41.2%
2,FC(F)(F)c1ccnc(N2CCCC(N3CCOCC3)C2)c1 (stereo not given),40.5%
3,O=C(c1ccc(CN2CCCC2)cc1)N1CCCC(n2cccn2)C1 (stereo not given),11.7%
4,Cc1cccc(CN2CCC3(CC(C(=O)NCC(C)C)=NO3)C2)c1 (stereo not given),76.2%
5,Cc1nc(COc2ccc(OCC(N)=O)cc2)oc1C,-120%
6,Nc1cccnc1N1CCCCCC1,-12.1%
7,CCN1CC2(CC1=O)CN(Cc1ccco1)CCN(C(=O)C(C)C)C2 (stereo not given),57.4%
8,Cc1nn(CC(C)C)c(C)c1CC(=O)N1CCCC(CNS(C)(=O)=O)C1 (stereo not given),24.1%
9,Cc1nn(C)c2c(N3CCN(C(=O)C4CC4)CC3)ncnc12,44.1%
10,Cc1nnc(N2CCOC(C)(C(=O)NC3CCCC3)C2)c2ccccc12 (stereo not given),4.41%
11,CCSCCNC(=O)c1cnc(-c2ccccc2)nc1O,40.3%
12,CNS(=O)(=O)c1ccc(CN2CCCN(CC(C)C)CC2)cc1,34.1%
13,O=C(c1cnn(-c2ccccc2F)c1)N1CCN(CCO)CC1,-10.3%
14,CCn1nc2ccc(S(=O)(=O)N3CCSCC3)cn2c1=O,7.92%
15,Cc1cnn(C2CN(CC(=O)NCCOc3ccccc3)C2)c1,3.15%
16,CCCn1ccnc1-c1nccn1CCC(N)=O,29.8%
17,Cc1ccc2c(c1)C1(CCNCC1)CC2NCCO (stereo not given),55.7%
18,CCCN(Cc1nc2ccccc2[nH]1)Cc1ccccc1OC,82.3%
19,O=C(c1ccco1)N1C[C@@H]2CN(c3ccccn3)C[C@@H]2C1,5.04%
20,COC(=O)c1cccn1C1CCN(CCN2C(=O)CCC2=O)CC1,1.75%
21,COc1ccc(-c2noc(CN3CCCC3Cn3cccn3)n2)cc1 (stereo not given),29.7%
22,CS(=O)(=O)N1CC[C@@H]2[C@@H]1CCN2Cc1ccc2c(c1)OCO2,7.5%
23,COc1ccc(C(O)CNC(=O)NCc2nc(C)cs2)cc1 (stereo not given),9.14%
24,CCn1nc(C)c(CN2CCCC(c3ccc(C(=O)O)cc3)C2)c1C (stereo not given),62.4%
25,CC(=O)N1CCC(Cc2cnc(-n3ccnc3)cn2)CC1,17.1%
